In ChEMBL document CHEMBL3988442, “University of Dundee, Small-Polar-MMV Screening Library” (2021):
The whole screen tested about 85,000 compounds, of which about 440 (0.52%) showed an effect of 50% or more. For the sample, strong results were picked, then their nearest neighbours and some compounds at random.

Assay: In vitro enzyme assay to detect hydrolysis of chlorophenol red-beta-D-[…] directly proportional to the number of Toxoplasma stably expressing beta-galactosidase
Format: functional, organism-based, Toxoplasma gondii
Parameters: scale not given: in the data most compounds retested in dose-response had high values

SMILES | Percent Effect (50 µM) | Percent Effect (10 µM)
CCN1CCN(S(=O)(=O)c2c(F)cccc2F)CC1 | -8.353% | –
Cc1cccc(C(=O)Nc2cccc(O)c2)n1 | 0.8696% | –
NCC(=O)N1CCCC(CCc2ccc(F)cc2)C1 (stereo not drawn) | 31.97% | –
CC(=O)c1cccc(OCC(=O)NC2CCCC2)c1 | -4.665% | –
CCN(CC)S(=O)(=O)c1cc2c3c(c1)c(C)cc(=O)n3CC2 | – | -2.001%
CCCn1cc(-c2ccnc(NC3CCc4ccccc4C3)n2)c(C)n1 (stereo not drawn) | – | 39.11%
CCOc1ccccc1Nc1nc2c(C)nn(C)c2c(=O)n1C | – | 17.23%
CCN(CC)Cc1nnnn1-c1ccccc1 | 68.75% | –
CN(C)C(=O)C1(N)CCCC1 | 3.679% | –
CC(C)n1nc2c(cc1=O)CN(c1ncnc3ccsc13)CC2 | – | 9.432%
COc1ccc(C(C)N(C)Cc2c(C3CC3)[nH]c3ncccc23)cc1.Cl (stereo not drawn) | – | 65.16%
Cc1nn(C)c2nc(-c3ccccn3)nc(NCCCOC(C)C)c12 | – | -3.21%
CN(Cc1cnn(C)c1)C(=O)CN1CCCC(Cn2cncn2)C1 (stereo not drawn) | – | 96.23%
OC1(Cc2ccccc2F)CCNCC1 | -5.436% | –
CCN(CC)C(=O)c1nnn(Cc2ccccc2)c1OC | – | -3.108%
CC(N)CCNS(=O)(=O)c1ccccc1 (stereo not drawn) | -13.24% | –
CCCC(C(=O)OCC)S(N)(=O)=O (stereo not drawn) | -4.644% | –
CN(C)CC(=O)NC(C)(C(N)=O)c1cccc(Cl)c1 (stereo not drawn) | 2.258% | –
Cc1c(NC(=O)c2cccc(Br)c2)c(C(=O)N(C)C)nn1C | – | 13.13%
c1cc(-c2nn3c(CN4CCOCC4)nnc3s2)ccn1 | – | 60.13%
NC(=O)CCSc1nnc(N2CCCC2)n1C1CC1 | 10.69% | –
C[C@@H]1CN(C(=O)c2cc(F)cc(C#N)c2)C[C@]1(C)O | 97.61% | –
O=C(Cc1ccccc1)NCc1ccncc1 | 2.374% | –
c1cn(C2CCNC2)nn1 (stereo not drawn) | -13.42% | –

SMILES | Percent Effect (50 µM) | Percent Effect (10 µM)
CCn1nc(C)c2nc(C(C)C)nc(NCCCn3ccnc3)c21 | – | 76.16%
COCCNc1nnc(SCc2ccc(Br)cn2)s1 | 98.42% | –
CNC(=O)CCSc1ccc2c(c1)OCCO2 | 0.7135% | –
Cc1nccc(CNc2ncc(C(N)=O)cc2Cl)n1 | -11.46% | –
O=C(Nc1ccc(Br)cn1)C1CCCNC1 (stereo not drawn) | 56.99% | –
Cc1cncc(C(=O)N2CCCCC2c2nc[nH]n2)c1 (stereo not drawn) | – | 2.456%
CC(=O)Nc1nc(CC(=O)NCc2ccco2)cs1 | -28.1% | –
CC1CCCN(Cn2nccc2-c2cccnc2)C1 (stereo not drawn) | 7.827% | –
CN1Cc2ccccc2CC1=O | -6.86% | –
CCC(=O)N1CCCN(C(=O)C(N)C(C)(C)C)CC1 (stereo not drawn) | 9.824% | –
COCC(=O)Nc1c[nH]nc1C1CCCNC1 (stereo not drawn) | -10.17% | –
Nc1c[nH]nc1-c1ccccn1 | 64.31% | –
CCS(=O)(=O)N(CCc1cccs1)CC(=O)NC | 65.25% | –
Cc1[nH]c2ccccc2c1-c1ccnc(N[C@@H](C)CO)n1 | – | 58.12%
Cc1ccc(CNC(=O)N2Cc3ccccc3C2)cn1 | -21.35% | –
CCCc1cc(=O)[nH]c(-n2nc(-c3cccs3)cc2N)n1 | – | 36.6%
COCc1nn(Cc2ccc(Cl)s2)c(=O)o1 | – | 11.6%
N[C@H]1CN(CC(=O)N2CCCCC2)C[C@@H]1C1CC1 | 3.394% | –
COC[C@H]1CCC[C@H]1NC(=O)CCn1cncn1 | 1.07% | –
CN1CCC(NC(=O)c2cc3ccccc3s2)C1=O (stereo not drawn) | 52.45% | –
Cc1noc(C)c1COC1CCNC1 (stereo not drawn) | 7.368% | –
CCc1nc(C2CCCN2CC(=O)NCCc2ccsc2)no1 (stereo not drawn) | – | 89.95%
CCn1nc(C)c2nnn(CC(=O)Nc3ccccc3)c(=O)c21 | – | 1.414%
CCNC(=O)c1cc2ccccc2n1C | -19.31% | –

SMILES | Percent Effect (50 µM) | Percent Effect (10 µM)
CS(=O)(=O)N1CCOCC2(CCN(c3ccccn3)C2)C1.O=C(O)C(F)(F)F (stereo not drawn) | – | 93.48%
CCn1nc(C)cc1C(=O)N1CCNC(=O)C1(C)C | 1.148% | –
COc1c(CNCCCNS(C)(=O)=O)c(C)nn1C | -17.44% | –
Cc1nnc(NCc2cccc(OCC3CCCO3)c2)c(C#N)c1C (stereo not drawn) | – | 91.1%
CCOc1ncccc1C(=O)N1CCCN(CC)CC1 | 8.353% | –
CCN(Cc1nonc1C)C(=O)c1cc(C(F)(F)F)nn1C | – | 29.16%
CSc1cccc(F)c1CN | 2.771% | –
CCNc1nc(-c2cccnc2)c(-c2ccnc(NCCO)n2)s1 | – | 32.17%
C1CC(c2noc(C3CC3)n2)CN(CCOCC2CC2)C1 (stereo not drawn) | – | 10.99%
CCCn1cnnc1CNC | 0.9072% | –
CN1CCCC1CCSc1nc(N)c(C#N)cc1C#N (stereo not drawn) | -0.4089% | –
CS(=O)(=O)N[C@H]1CN(c2ccncc2F)C[C@@H]1C1CC1 | 3.462% | –
CN(C)C1CCN(S(=O)(=O)c2ncn(C)c2Cl)CC1 | -2.885% | –
COCC(=O)Nc1ccnn1-c1ccc(Cl)cc1 | – | 75.67%
Cc1ncc(CN(C)CCO)c2cc(C(=O)c3ccc(Br)cc3)oc12.Cl | – | 15.47%
COCCNS(=O)(=O)c1ccc(CN)cc1 | -7.365% | –
CNC(=O)N1CCCCCC1c1ccncc1 (stereo not drawn) | 14.5% | –
CC(C)OCCN1CCN(C(=O)c2cc[nH]n2)CC1 | -2.714% | –
CSCc1nnc(SCC(=O)NC2(C#N)CCCC2)o1 | 9.959% | –
COCCN(C)Cc1ccnc(N)c1 | -7.11% | –
COC(=O)c1ccc2c(c1)N(C)C(=O)CO2 | -4.49% | –
N#Cc1ccc(CN)c(F)c1 | 29.17% | –
Nc1cc(N2CCC(c3cc(Cc4ccccc4)n[nH]3)CC2)ccn1 | – | 67.3%
CC1CCCCN1C(=O)NCCNC(=O)c1ccn[nH]1 (stereo not drawn) | -2.19% | –

SMILES | Percent Effect (50 µM) | Percent Effect (10 µM)
OC[C@@H]1CCCN1Cc1ccc(F)c2cccnc12 | 78.15% | –
c1ccc(OCC2CC3(CCN(Cc4ccncc4)CC3)CO2)nc1 (stereo not drawn) | – | -2.51%
Cn1ncc(C(=O)N2CCN(C(=O)c3ccco3)CC2)c1Cl | – | 75.62%
N#Cc1c(Cl)nsc1NCc1cccnc1OC1CCCC1 | – | 78.06%
O=C(NCCNc1ncccn1)C1CC(=O)N(Cc2ccccc2)C1 (stereo not drawn) | – | 14.32%
CCOC(=O)N1CCN(C(=O)c2ccco2)CC1 | 9.256% | –
CN(CC1CCOC1)C(=O)c1cc(F)ccc1F (stereo not drawn) | 12.99% | –
N#CCC(=O)Nc1ccc(N2CCOCC2)cc1 | -1.188% | –
NCCCNS(=O)(=O)c1ccc(Cl)cc1 | -0.1272% | –
CC(C)Sc1ccccc1NS(=O)(=O)N(C)C | 99.92% | –
O=C(CN1CCCC1c1noc(C2CC2)n1)NCCc1ccsc1 (stereo not drawn) | – | 19.94%
CCN1CCN(S(=O)(=O)c2cnc(NC(C)=O)s2)CC1 | – | -3.243%
O=C(NCc1cccnc1)c1cn(CCc2ccccc2)nn1 | – | 7.216%
Cc1nn(C)c2c(NCc3cccnc3)nc(C(C)C)nc12 | – | 25.8%
CN(C)C(=O)CNC(CC(F)(F)F)c1ccc(Cl)cc1 (stereo not drawn) | – | 0.885%
Cc1noc(C)c1S(=O)(=O)N1CC[S+]([O-])C(C)(C)C1 (stereo not drawn) | -20.3% | –
CCC(C)N(C)CCC(=O)Nc1ccc(C(N)=O)cc1 (stereo not drawn) | -26.89% | –
O=C1COc2ccc(S(=O)(=O)N3CCOCC3)c3c2N1CCC3 | – | -24.36%
CN(C)C(=O)C1OCCc2ccccc21 (stereo not drawn) | -9.561% | –
Cc1cncc(C(=O)N2CCCC2C(C)(C)O)c1 (stereo not drawn) | 98.37% | –
Cn1ncc2c(N3CCC3)nc(-c3ccncc3)nc21 | – | -3.528%
Cn1nc2c(cc1=O)CN(c1ncnc3sccc13)CC2 | – | 80.8%
OCC1CCN(Cc2ccccc2)CC1 | -5.201% | –
CC(=O)Nc1ncc(S(=O)(=O)Nc2cccc(F)c2)s1 | – | 67.14%

SMILES | Percent Effect (50 µM) | Percent Effect (10 µM)
CN(C)CCCN(CCC#N)C(=O)c1ccccn1 | 5.806% | –
NCCC(=O)N1CCCC(CCc2ccc(F)cc2)C1 (stereo not drawn) | 62.64% | –
CNCc1ccc(N)nc1 | 63.11% | –
CN1CCc2[nH]nc(C(=O)N3CCC4(CCCO4)CC3)c2C1 | – | 1.903%
CCc1nc(NCC(=O)N2CCOCC2)c2c(n1)c(C)nn2CC | – | -2.271%
CC(C)CC(=O)N1CC[C@H]2N(C)CC[C@@]2(C(=O)Nc2cccnc2)CC1.O=C(O)C(F)(F)F.O=C(O)C(F)(F)F | – | 6.738%
O=C(Nc1ccncc1)N1CCN(CC2CC2)CC1 | 11.51% | –
COc1ccc(CNC(=O)CC2CCNC2)c(OC)c1 (stereo not drawn) | -8.79% | –
CCc1noc(CC)c1CNC(=O)Nc1cccc([S+](C)[O-])c1 (stereo not drawn) | – | 5.882%
CCNC(=O)NCc1ncoc1C | -6.658% | –
CN(Cc1ccc2c(c1)OCCO2)Cc1nnnn1-c1ccccc1 | – | -19.55%
NCCCc1nc(-c2ccncc2)cs1 | -3.15% | –
CCNC(=O)N1CCC(NC(=O)c2ccc(C)o2)CC1 | -1.852% | –
CC(C)COC1CCN(S(=O)(=O)Cc2cccc(F)c2)CC1 | – | 8.24%
CCn1nc(C)c2nc(C)nc(NCCc3ccc(C)cc3)c21 | – | 34%
CSCC(CCO)NC(=O)c1coc2ccccc12 (stereo not drawn) | -6.179% | –
CCN(CC)CCNC(=O)c1cnc(C(C)(C)C)s1 | – | 0.3139%
CC(C)N1CCC(c2n[nH]cc2-c2ccnc(N)c2)C1 (stereo not drawn) | – | 18.38%
Cc1oc(-c2ccoc2)nc1CN1CCC[C@H]1CO | – | 75.83%
Cn1nc(C(=O)NC2CC2)cc1NC(=O)C1CC1 | – | -1.586%
Cc1cc(C)nc(NC(=O)NC2CCC(O)CC2)c1 (stereo not drawn) | 31.49% | –
Cc1cc(C(=O)O)cc(S(=O)(=O)Nc2ccc3c(c2)OCCO3)c1C | – | -2.504%
